# Source: PubChem BioAssay (National Center for Advancing Translational Sciences (NCATS))
# In the library only some 7.3% were active in any assay of this set; here they are far more common.
# Rab9 prom act: Rab9 promoter activation | Huh7 Rab9 promoter-luciferase reporter, luminescence, 24 h | Potency, µM (doses to about 9.22 µM), inactives show at the top dose activation, negative = inhibition, actives largely listed as activators | actives 2.8% (n = 320,000); note: % of control where 0% means no effect; nearly all actives have a fitted effect of over 60% in size
#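 Stable Rab9-luc Huh7, 1500 cells/well, 2 h settle; cmpd in DMSO, 24 h, 37 °C/5% CO2; luciferase reagent 10 min RT; luminescence.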
# FLuc modulator: counter-screen for miR-21 project: firefly luciferase inhibitors or activators | P08659 | Potency, µM (doses to about 57.5 µM), without a hit: at the highest dose activity change, negative = inhibition, most hits filed as inhibitors | purified FLuc, Km substrates, luminescence inhibition | actives 6.9% (n = 360,000);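 note: plate controls were vehicle for no effect and reference inhibitor for full effect; nearly all actives have a fitted effect of over 55% in size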
# Target sequence (P08659 whole entry, looked up): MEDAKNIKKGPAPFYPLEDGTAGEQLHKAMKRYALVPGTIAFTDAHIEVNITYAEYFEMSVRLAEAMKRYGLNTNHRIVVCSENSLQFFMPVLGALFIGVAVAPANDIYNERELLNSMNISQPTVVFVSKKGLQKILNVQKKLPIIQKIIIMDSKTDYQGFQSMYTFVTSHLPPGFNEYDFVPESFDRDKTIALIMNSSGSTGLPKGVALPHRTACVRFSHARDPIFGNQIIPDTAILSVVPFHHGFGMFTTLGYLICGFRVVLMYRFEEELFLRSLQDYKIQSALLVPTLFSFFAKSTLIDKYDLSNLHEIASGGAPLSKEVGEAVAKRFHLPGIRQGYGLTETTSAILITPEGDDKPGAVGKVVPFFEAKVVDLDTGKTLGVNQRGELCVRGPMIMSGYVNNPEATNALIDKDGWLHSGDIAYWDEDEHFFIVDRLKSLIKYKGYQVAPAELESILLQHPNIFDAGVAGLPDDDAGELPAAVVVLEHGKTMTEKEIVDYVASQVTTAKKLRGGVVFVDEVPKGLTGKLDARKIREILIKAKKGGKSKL
#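 Purified P. pyralis luciferase, 10 nM final, with Km-level 10 uM D-luciferin and 10 uM ATP in 50 mM Tris acetate pH 7.5, 10 mM Mg acetate, 0.01% Tween-20, 0.05% BSA; 6-point qHTS titration about 60 µM downward; luminescence read.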
# KinaseGlo FLuc: blocks Kinase-Glo luciferase, a counter-screen artifact. Kinase-Glo luciferase, ATP luminescence, 8 min. Potency, µM (top dose mostly 38.3 µM), for inactives: at the top dose activity change, negative = inhibition, usual class: inhibitors. actives 0.28% (n = 200,000). AID 1379; note: % is set by controls: 0 for no effect and ±100 for the full control effect; nearly all actives have a fitted effect of over 60% in size
#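 Inhibition of Kinase-Glo luciferase light generation was assessed at 10 uM ATP in pH 7.2 imidazole buffer, with luminescence measured after eight minutes at ambient temperature.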
# NPC1 prom act: activates the NPC1 promoter. Huh7 NPC1 promoter luciferase reporter, 24 h. Potency, µM (titrated, usually from 9.22 µM), for inactives: at the highest dose activation, most hits filed as activators. actives 2.4% (n = 320,000). AID 485313; note: % of control where 0% means no effect; nearly all actives have a fitted effect of over 60% in size
#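 Cells: Huh7 expressing luciferase under the NPC1 promoter, 1500/well. Seeded 2 h, compound added, incubated 24 h at 37 °C. Luciferase reagent, 10 min ambient, then luminescence.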
# SMN2 splice up: SMN2 splice variant enhancement; Potency, µM (titrated, usually from 46.1 µM), for inactives: at the top dose activity change, positive = activation, most hits filed as activators; actives 2.8% (n = 210,000); HEK293 SMN2-luciferase splicing reporter, luminescence, 30-36 h; note: % of control where 0% means no effect; nearly all actives have a fitted effect of over 55% in size
#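 HEK293 cells carry an SMN2 minigene-luciferase reporter in which exon 7 inclusion puts luciferase in frame. Cells were seeded at 2000 cells/well, attached for 10-12 hours, then exposed to compounds for 30-36 hours at 37C before ONE-Glo luminescence.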
# ELG1 genotoxic: induces genotoxicity in HEK293T cells with luciferase-tagged ELG1; actives 1.3% (n = 330,000); HEK293T ELG1-luciferase reporter, luminescence, 16 h; Potency, µM (highest dose often 46 µM), for the others: at the top dose activity change, positive = activation, usual class: activators; note: % of control where 0% means no effect; nearly all actives have a fitted effect of over 60% in size
#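 Luminescence read-out: rising ELG1-luciferase signal, reflecting elevated ELG1 protein under genetic stress, flags genotoxic compounds. Cells were treated for 16 hr at 37 °C before ONE-Glo detection.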
# Starred values were filed as active, the others as inactive; ? = inconclusive; . = no result shown; [ ] = dose if it differs, or a comment. Calls come from the whole dose curve; as a rule, active = well fitted curve in the direction sought with a large enough effect; inconclusive = small, poorly fitted or top-dose-only effect, or another doubt; inactive = no such curve, though single readings can be large; an effect the other way counts as inactive or inconclusive. Potency is the fitted concentration of half-maximal effect.
SMILES,Rab9 prom act,FLuc modulator,KinaseGlo FLuc,NPC1 prom act,SMN2 splice up,ELG1 genotoxic
CSc1cccc(NC(=O)c2[nH]c(C)c(C(C)=O)c2C)c1,?,17µM*,.,?,.,23µM*
Cc1ccc(C)c(N2CCN(C(=O)C3CCN(c4nc(-c5ccc(C(C)C)cc5)no4)CC3)CC2)c1,.,12µM*,.,.,.,.
O=C(CCN1CCOCC1)c1ccc2c(c1)OCCO2,5%,-4%,0%,1%,25%,5%
Cc1ccc(N(C)S(=O)(=O)c2cccc(C(=O)Nc3nc4ccccc4[nH]3)c2)cc1,-4%,-18%,-2%,8%,-57%,-5%
Cc1ccc(NC(=O)c2cc3c(=O)oc4ccccc4c3s2)nc1,1%,-1%,-1%,1%,0%,7%
CCOC(=O)C1CCCN(S(=O)(=O)c2ccc3c(c2)CCN3C(=O)CC)C1 (stereo not drawn),.,5%,.,.,-22%,.
Cc1ccc(C)c(Cn2c(=O)n(CCCC(=O)NCc3ccc4c(c3)OCO4)c(=O)c3sccc32)c1,.,-15%,.,.,-2%,.
O=C(O)c1ccc2nc(-c3ccccc3)sc2c1,-28%,2.4µM*,-9%,-27%,0.1µM*,?
COc1ccc(CC(=O)N2N=C(c3ccncc3)CC2(O)C(F)(F)F)cc1 (stereo not drawn),-22%,5%,1%,-37%,13%,-3%
CC(C)OCCCNC(=O)CCCn1c(SCC(N)=O)nc2c(sc3ccccc32)c1=O,.,-1%,.,.,12%,.
Cc1cc(C)nc(N/N=C/c2cccc3ccccc23)n1,-2%,12µM*,-2%,15%,26%,9%
Cc1ccc(Nc2nc(-c3ccncc3)cs2)cc1,1.3µM*,0.95µM*,-3%,2.2µM*,.,?
NC(=O)c1ccccc1NC(=O)/C=C/c1ccccc1,1.8µM*,6µM*,?,?,?,?
COc1cccc(NC(=O)CCc2c(C)nn(-c3ccc(N4CCOCC4)nn3)c2C)c1,15%,?,.,6%,.,5%
CCOc1ccc(S(=O)(=O)NCCc2c(C)[nH]c3c(Cl)cccc23)cc1C,.,2%,.,.,-11%,.
CCS(=O)(=O)Nc1ccc(C2=NN(C(=S)Nc3ccccc3)C(c3ccco3)C2)cc1 (stereo not drawn),15%,?,-1%,16%,?,5%
Cc1cccc(Nc2ncccc2C(=O)O)c1C,2%,21µM*,.,10%,.,11%
C/C(=N\NS(=O)(=O)c1ccc(C)c([N+](=O)[O-])c1)c1ccc2c(c1)OCO2,-10%,11µM*,.,2%,.,0%
CCn1cc(/C=N/NC(=O)c2cc3c(ccc4ccccc43)o2)c2ccccc21,4%,?,4%,-3%,17%,-1%
O=C(CC1N=C2c3ccccc3N=C(SCc3cccc(Cl)c3)N2C1=O)NCCc1ccccc1 (stereo not drawn),.,-11%,.,.,.,.
O=C(N/N=C/c1cccc(F)c1)c1c(O)c2c([nH]c1=O)CCCC2,2µM*,?,-5%,1.6µM*,13µM*,?
Cc1cc(C)c(NC(=O)C2CCN(c3nc4ccccc4n4cccc34)CC2)c(C)c1,.,3%,.,.,.,.
Cc1ccsc1C(=O)NNC(=O)C1CC=CCC1C(=O)O (stereo not drawn),-2%,?,-1%,-2%,4%,6%
CCc1ccc(C(=O)Nc2ccc3c(c2)n(C)c(=O)n3C)cc1,?,15µM*,.,-4%,.,18µM*
Cc1ccc(Sc2c(C)nn(C(C)(C)C)c2OC(=O)CC(C)C)cc1,.,5%,.,.,-11%,.
SMILES,Rab9 prom act,FLuc modulator,KinaseGlo FLuc,NPC1 prom act,SMN2 splice up,ELG1 genotoxic
c1ccc(Oc2cc(-n3cccn3)ncn2)cc1,3.2µM*,12µM*,-14%,?,22µM*,8.2µM*
COc1ccc(/C=N/c2c(-c3ccco3)nc3ccccn23)cc1OC,?,0.43µM*,?,?,-5%,16%
Fc1ccccc1/C=N/Nc1nn[nH]n1,14%,0%,-3%,-3%,-16%,5%
COc1ccc(/C=C/C(=O)Nc2nonc2NC(C)=O)cc1,24%,24µM*,1%,11%,3%,7%
Fc1ccc(Nc2nc(SCc3ccccc3F)nc3ccccc23)cc1,.,-1%,.,.,.,.
Cc1ccc(Cl)cc1N(C)C(=O)c1cc2ccc3cccnc3c2[nH]1,.,-12%,.,.,.,.
Cc1ccc(Nc2nc(CSc3nnc(-c4cccnc4)n3-c3ccccc3F)cs2)cc1,4%,2.4µM*,-1%,9%,18%,4%
CS(=O)(=O)N1CCc2cc(NC(=O)c3ccc(Cl)cc3Cl)ccc21,15%,19µM*,2%,5%,9%,0%
CCOC(=O)c1cc(=O)n2c(nc3ccccc32)[nH]1,?,24µM*,.,28%,.,13%
Cc1ccc(OCCCCn2cnc3ccccc32)c(C)c1,-1%,11µM*,-2%,2%,-76%,4%
CC(=O)Oc1cc(OC(C)=O)c2c(c1)OC(c1ccc(OC(C)=O)c(OC(C)=O)c1)C(OC(C)=O)C2 (stereo not drawn),.,.,-1%,.,-4%,.
Nc1nncn1C(=O)CCCOc1ccc(Cl)cc1Cl,1%,9.5µM*,-2%,-3%,-2%,3%
COC(=O)c1cc(-c2ccc(Cl)cc2)n[nH]1,11%,?,3%,-9%,.,7%
O=C(COc1ccccc1Cl)N1CCc2ccccc21,1.3µM*,6.7µM*,.,2µM*,.,9.2µM*
CCOc1ccc2nc(NC(=O)CS(=O)(=O)c3ccc(C)cc3)sc2c1,1%,21µM*,-1%,6%,9%,13%
CCOC(=O)c1ccc(N=NN(C)C)cc1,?,19µM*,.,?,.,?
COc1ccc(N2Cc3ccc(C(=O)N/N=C\c4ccc(O)cc4O)cc3C2)cc1,?,15µM*,.,?,.,11%
CC(=O)NC(=S)Nc1ccc2oc(-c3cc(F)c(F)cc3Cl)nc2c1,0.5µM*,-19%,0%,?,5µM*,4.6µM*
CCOC(=O)c1cc(-c2ccccc2)n(CCC(=O)Nc2ccc(Cl)c(C(F)(F)F)c2)c1C,.,0%,.,.,.,.
Cc1cccc2c1N(CCOc1ccc(C(C)(C)C)cc1)C(=O)C2=O,14%,?,-1%,0%,-7%,-1%
COC(=O)C1=C(C)N(Cc2ccc3c(c2)OCO3)C(=O)C1,-1%,2%,-2%,-4%,-10%,3%
NS(=O)(=O)c1cccc(NC(=O)c2ccc3nc[nH]c3c2)c1,-6%,19µM*,.,-5%,.,-1%
C/C(=N\NC(=O)c1cccs1)c1ccc2c(c1)OCO2,?,?,-1%,?,?,?
CCc1cnc2c(c1SCC(=O)c1ccc(OC)cc1)c(=O)n(C)c(=O)n2C,.,4%,.,.,.,.
Cc1cc(C)cc(NS(=O)(=O)c2ccc(N3CCCCS3(=O)=O)cc2)c1,.,-10%,.,.,.,.
